These results are taken from PubChem BioAssay (NCATS).

The target of experiment [1] is Lysosomal acid glucosylceramidase (Homo sapiens) (UniProt P04062). The experiment is described as follows: Glucocerebrosidase-p2 (AID 348; in the data active = potency below about 10 µM; note: potency is the fitted concentration of half-maximal effect). As to conditions: purified GBA, blue fluorogenic substrate, 40 min. In short, it runs like this:
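Normal human glucocerebrosidase (0.2 nM) with blue fluorogenic substrate (80 uM final) in citrate/phosphate pH 5.9 with 10mM sodium taurocholate, 0.01% tween-20; 40 min RT, NaOH/glycine stop; fluorescence Ex 365/Em 440; AC50 from a titration from 0.6 nM upwards.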

The nature of experiment [2]: AP1 Signaling Pathway (AID 357). Note: % is set by controls: 0 for no effect and ±100 for the full control effect. As to conditions: ME-180 AP-1-bla reporter, EGF-induced, beta-lactamase ratio, 5 h; at 7.69 µM (top of the series) unless noted. Summed up: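 AP-1-bla ME-180 cells with beta-lactamase reporter under AP-1 response element, stimulated with EC50 EGF; compounds titrated, 5 hours at 37 degrees Celsius. CCF4 read at 460/530 nm ratio; positive and negative modulators judged by AC50.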

Experiment [3] has as its target Cytochrome P450 1A2 (Homo sapiens) (UniProt P05177). Nature of the experiment: p450-cyp1a2 (AID 410; calls by dose curve; note: potency is the fitted concentration of half-maximal effect;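 for activity change, negative = inhibition: -100% = full effect of reference inhibitor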). The conditions noted are these: recombinant CYP1A2, luciferin-ME demethylation, luminescence; series mostly up to 57 µM. Summed up: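 Luminescent demethylation readout: Luciferin-ME (100uM, equal to Km) turned over by 20nM CYP1A2 for 60 min at room temperature after NADPH regeneration addition, following 10 min compound preincubation. Normalization used 57 uM furafylline as full inhibition.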

Experiment [4] is described as follows: Stat Signaling Pathway (AID 446).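 Note: ME-180 cervical cancer cells given 40 pM IL-6 alongside compound; SIE-controlled beta-lactamase reporter measured as 460/530 nm FRET emission ratio; % is set by controls: 0 for no effect and ±100 for the full control effect.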 The conditions noted are these: ME-180 SIE beta-lactamase reporter, IL-6 stimulated, 5 h; at 7.69 µM (top of the series) unless noted. In short, it runs like this: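 Compound effects on IL-6-induced STAT reporter activity were measured in ME-180 cells. After overnight culture, cells were co-treated with 40 pM IL-6 for 5 hrs before beta-lactamase substrate loading at room temperature.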

Experiment [5] has as its target Glucocorticoid receptor (Homo sapiens) (UniProt P04150). Nature of the experiment: GR-EFC Redistribution (AID 451; calls by dose curve; note: potency is the fitted concentration of half-maximal effect). As to conditions: CHO-K1 GR-EFC translocation, beta-gal luminescence, 2 h. In short, it runs like this:
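CHO-K1 cells expressing nuclear EA and GR-ED fragments of b-gal; compounds titrated up to 46 uM final, 2 h at 37 C. GR nuclear translocation read as complemented b-gal luminescence after 1 h RT detection.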

In experiment [6] the target is Mitogen-activated protein kinase 10 (Mus musculus) (UniProt Q61831). Nature of the experiment: JNK3 AlphaScreen Assay (AID 530).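 Note: kinase came from lysate of stimulated human HepG2 cells; signal reports phosphorylation of biotinylated GST-cJun 1-79 at Ser73 with 10 µM ATP; % is set by controls: 0 for no effect and ±100 for the full control effect.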 As to conditions: JNK3 lysate, c-Jun phosphorylation; series mostly up to 57.1 µM. Summed up:
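Activity was read by AlphaScreen after JNK3-containing HepG2 lysate (cytokine pre-activated) phosphorylated biotinylated GST-cJun with 10 uM ATP at room temperature. Phospho-Ser73 cJun antibody with Protein-A acceptor beads provided detection.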

In experiment [7] the target is 3',5'-cyclic-AMP phosphodiesterase 4B (Homo sapiens) (UniProt Q07343). Nature of the experiment: qHTS Assay for Inhibitors of PDE-IV (AID 607; active = well fitted activation curve with a large enough effect in the main read-out, with a control signal flat, not every such curve was filed as active; note: % of control where 0% means no effect). As to conditions: HEK293 ACTOne CNG channel cells, membrane potential fluorescence; series mostly up to 22.9 µM. In short, it runs like this: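 ACTOne HEK293 cells carry a modified cAMP-gated CNG channel and express endogenous PDE4; plated 1000 cells/well, compounds up to 22.9 uM final. Membrane-potential dye fluorescence (ex 535/em 590) was read; parental cells received 10 uM forskolin + 100 uM RO 20-1724.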
Chain of 3',5'-cyclic-AMP phosphodiesterase 4B (Homo sapiens) (Q07343 whole entry, looked up): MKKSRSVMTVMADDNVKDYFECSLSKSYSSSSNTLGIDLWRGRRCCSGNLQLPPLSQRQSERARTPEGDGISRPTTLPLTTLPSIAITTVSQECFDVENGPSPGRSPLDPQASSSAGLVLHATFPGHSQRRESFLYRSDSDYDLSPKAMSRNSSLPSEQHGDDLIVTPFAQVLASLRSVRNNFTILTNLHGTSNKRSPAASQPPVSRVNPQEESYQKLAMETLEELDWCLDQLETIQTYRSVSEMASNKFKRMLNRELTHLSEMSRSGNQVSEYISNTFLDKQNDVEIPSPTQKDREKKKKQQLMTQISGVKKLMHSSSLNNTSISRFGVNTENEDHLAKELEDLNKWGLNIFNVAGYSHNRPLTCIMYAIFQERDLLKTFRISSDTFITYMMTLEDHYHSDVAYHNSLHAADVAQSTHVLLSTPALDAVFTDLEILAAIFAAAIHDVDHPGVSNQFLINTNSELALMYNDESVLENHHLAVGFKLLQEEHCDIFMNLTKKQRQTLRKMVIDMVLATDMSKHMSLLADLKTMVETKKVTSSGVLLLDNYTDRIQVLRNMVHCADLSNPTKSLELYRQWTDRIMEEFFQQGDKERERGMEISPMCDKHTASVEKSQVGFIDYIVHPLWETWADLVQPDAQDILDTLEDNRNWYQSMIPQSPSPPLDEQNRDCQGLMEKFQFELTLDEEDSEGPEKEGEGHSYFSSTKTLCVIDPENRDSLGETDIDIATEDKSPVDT
A general note: Quantitative high-throughput screening tests each substance at several concentrations.

Experiment [8] has as its target Cytochrome P450 3A4 (Homo sapiens) (UniProt P08684). Nature of the experiment: qHTS Assay for Inhibitors and Substrates of Cytochrome P450 3A4 (AID 884; active = well fitted curve in the direction sought with a large enough effect; an effect the other way counts as inactive or inconclusive; note: nearly all actives have a fitted effect of over 50% in size; note: potency is the fitted concentration of half-maximal effect). As to conditions: recombinant CYP3A4, Luciferin-PPXE luminescence; series mostly up to 57.1 µM. Summed up: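 Luminescent readout of luciferin produced by CYP3A4 (20 nM) dealkylation of Luciferin-PPXE, 25 uM (its KM). NADPH-driven reaction ran 60 min at RT after 10 min compound preincubation; data scaled to 57 uM ketoconazole as 100% inhibition.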

Experiment [9] has the same target. The experiment is described as follows: qHTS Assay for Activators of Cytochrome P450 3A4 (AID 885; active = well fitted curve in the direction sought with a large enough effect; an effect the other way counts as inactive or inconclusive; note: nearly all actives have a fitted effect of over 65% in size; note: potency is the fitted concentration of half-maximal effect). The conditions noted are these: recombinant CYP3A4, Luciferin-PPXE luminescence, 60 min; series mostly up to 57.1 µM. Summed up:
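CYP3A4 activity: Luciferin-PPXE O-dealkylation, 25uM substrate, 200mM KPO4, RT throughout. Read-out is luciferase luminescence; higher values reflect activation.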

The nature of experiment [10]: qHTS Assay for Lipid Storage Modulators (AID 1519; calls by dose curve). As to conditions: Drosophila S3 cells, BODIPY lipid droplet/cell ratio, laser cytometry, cells loaded with oleic acid; for activity change, negative = inhibition: at 57.5 µM (top of the series). Summed up: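 Cells seeded at 5,000 per well were treated with compounds over a concentration series and loaded with oleic acid (400 uM, as added). Lipid droplet fluorescence (488 nm excitation, 500-530 nm channel) was read by laser-scanning cytometry and normalized to 20 uM Triacsin C.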

Experiment [11] is described as follows: Primary qHTS for small molecule stabilizers of the endoplasmic reticulum resident proteome: Secreted ER Calcium Modulated Protein (SERCaMP) assay (AID 1508630; active = well fitted curve in the direction sought with a large enough effect; an effect the other way counts as inactive or inconclusive; note: % is set by controls: 0 for no effect and ±100 for the full control effect). As to conditions: SH-SY5Y GLuc-SERCaMP (Gaussia luciferase released on ER calcium loss) secretion, thapsigargin, luminescence; series mostly up to 38.4 µM. In short, it runs like this: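 The SH-SY5Y reporter protocol was run at 3 concentrations up to 38.3 uM (primary) or 11 concentrations (follow-up): 16 h compound, 100 nM thapsigargin for 4 h, then extracellular luciferase luminescence.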

Experiment [12] is described as follows: qHTS Assay for Identification of Small Molecule Agonists for Hypoxia Response Element Signaling Pathway (AID 914; active = well fitted activation curve with a large enough effect in the signal ratio, with a control signal flat, not every such curve was filed as active; the % refers to the signal ratio; note: % of control where 0% means no effect). The conditions noted are these: ME-180 (cervical carcinoma) HRE-bla reporter, beta-lactamase ratio, CoCl2, 17 h; activation: stronger effect = higher value. In short, it runs like this:
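Compounds in a titration series were added to ME-180 reporter cells alongside an EC50 level of CoCl2. After 17 hours, beta-lactamase activity was read as the 460nm/530nm emission ratio of CCF4, giving AC50 values.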

Where [13] appears, read: measured here: cell count channel max response.
[14] abbreviates: measured here: lipid channel max response.

Inconclusive results are not listed. Calls of active or inactive are those of the source. Unless noted, calls come from the whole dose curve; as a rule, active = well fitted curve in either direction with a large enough effect (not every such curve was filed as active); inconclusive = small, poorly fitted or top-dose-only effect, or another doubt; inactive = flat fitted curve, though single readings scatter.

Chain of Cytochrome P450 1A2 (Homo sapiens) (P05177 whole entry, looked up): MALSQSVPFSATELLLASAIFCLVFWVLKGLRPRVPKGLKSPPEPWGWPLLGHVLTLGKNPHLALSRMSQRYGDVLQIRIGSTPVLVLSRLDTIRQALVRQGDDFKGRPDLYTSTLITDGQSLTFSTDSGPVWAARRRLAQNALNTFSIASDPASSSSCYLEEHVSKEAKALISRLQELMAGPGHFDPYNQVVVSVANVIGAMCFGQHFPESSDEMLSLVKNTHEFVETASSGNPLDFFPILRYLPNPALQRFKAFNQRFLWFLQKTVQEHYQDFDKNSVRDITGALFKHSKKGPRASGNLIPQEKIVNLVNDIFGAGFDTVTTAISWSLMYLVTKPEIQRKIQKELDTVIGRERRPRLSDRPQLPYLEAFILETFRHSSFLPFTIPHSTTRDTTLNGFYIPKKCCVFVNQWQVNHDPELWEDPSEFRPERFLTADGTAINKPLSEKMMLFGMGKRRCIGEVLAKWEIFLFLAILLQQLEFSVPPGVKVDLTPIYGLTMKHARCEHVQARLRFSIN
Chain of Glucocorticoid receptor (Homo sapiens) (P04150 whole entry, looked up, the tested form may be a part): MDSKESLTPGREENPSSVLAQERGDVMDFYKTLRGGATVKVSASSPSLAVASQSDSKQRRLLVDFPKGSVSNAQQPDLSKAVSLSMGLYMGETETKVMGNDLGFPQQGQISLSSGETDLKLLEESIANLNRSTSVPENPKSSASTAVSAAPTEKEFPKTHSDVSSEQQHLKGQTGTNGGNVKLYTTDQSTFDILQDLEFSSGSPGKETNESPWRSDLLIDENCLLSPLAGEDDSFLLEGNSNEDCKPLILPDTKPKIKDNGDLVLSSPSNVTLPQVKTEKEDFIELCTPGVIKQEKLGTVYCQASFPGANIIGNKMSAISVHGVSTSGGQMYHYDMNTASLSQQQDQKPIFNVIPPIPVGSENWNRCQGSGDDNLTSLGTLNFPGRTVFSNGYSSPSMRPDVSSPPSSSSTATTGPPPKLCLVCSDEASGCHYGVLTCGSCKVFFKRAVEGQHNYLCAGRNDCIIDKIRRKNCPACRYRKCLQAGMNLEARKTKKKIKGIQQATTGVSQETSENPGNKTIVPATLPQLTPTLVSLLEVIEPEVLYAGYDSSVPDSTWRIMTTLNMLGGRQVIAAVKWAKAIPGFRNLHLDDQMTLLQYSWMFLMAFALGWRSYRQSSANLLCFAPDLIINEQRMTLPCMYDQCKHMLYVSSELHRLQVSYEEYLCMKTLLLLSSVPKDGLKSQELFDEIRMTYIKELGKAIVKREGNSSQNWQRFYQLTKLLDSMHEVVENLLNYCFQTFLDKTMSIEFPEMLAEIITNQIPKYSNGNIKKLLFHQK
Chain of Cytochrome P450 3A4 (Homo sapiens) (P08684 whole entry, looked up): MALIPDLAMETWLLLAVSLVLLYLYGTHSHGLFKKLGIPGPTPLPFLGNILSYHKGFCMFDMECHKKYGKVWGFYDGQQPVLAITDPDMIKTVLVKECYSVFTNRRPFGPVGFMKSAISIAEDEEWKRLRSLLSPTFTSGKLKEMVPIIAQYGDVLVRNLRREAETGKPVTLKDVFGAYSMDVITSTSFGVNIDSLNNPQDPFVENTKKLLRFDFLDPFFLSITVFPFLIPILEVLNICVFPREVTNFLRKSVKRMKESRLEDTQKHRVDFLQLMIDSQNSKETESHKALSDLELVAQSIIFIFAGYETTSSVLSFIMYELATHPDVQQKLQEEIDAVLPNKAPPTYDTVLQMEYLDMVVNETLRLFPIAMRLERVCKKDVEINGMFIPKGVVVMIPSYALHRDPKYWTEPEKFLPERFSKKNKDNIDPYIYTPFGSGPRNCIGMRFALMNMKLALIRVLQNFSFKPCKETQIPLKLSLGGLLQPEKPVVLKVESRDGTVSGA
Chain of Lysosomal acid glucosylceramidase (Homo sapiens) (P04062 whole entry, looked up): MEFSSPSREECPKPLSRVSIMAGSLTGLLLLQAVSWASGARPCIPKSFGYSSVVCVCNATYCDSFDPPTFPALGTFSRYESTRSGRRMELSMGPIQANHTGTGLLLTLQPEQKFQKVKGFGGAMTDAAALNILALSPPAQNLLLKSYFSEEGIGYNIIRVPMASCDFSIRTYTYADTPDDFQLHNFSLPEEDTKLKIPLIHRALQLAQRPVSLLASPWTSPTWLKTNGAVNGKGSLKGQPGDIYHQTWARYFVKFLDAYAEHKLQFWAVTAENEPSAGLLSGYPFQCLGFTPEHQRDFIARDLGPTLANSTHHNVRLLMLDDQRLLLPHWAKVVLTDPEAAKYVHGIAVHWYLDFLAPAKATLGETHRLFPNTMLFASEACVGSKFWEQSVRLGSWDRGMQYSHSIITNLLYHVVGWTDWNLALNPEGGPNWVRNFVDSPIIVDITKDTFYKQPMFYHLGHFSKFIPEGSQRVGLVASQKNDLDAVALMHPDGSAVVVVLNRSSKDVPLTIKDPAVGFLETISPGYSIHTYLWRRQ

For `COc1ccc(C(=O)N2CCC3(CC2)CCN(C(c2ccccc2)c2ccccc2)CC3)cc1`, the Potency in [1] was > 11.4 µM (inactive); in [5], > 46 µM (inactive); in [9], 3.16 µM (active). The values for the activity change, negative = inhibition in [2] and in [10] were 4.01% (inactive) and 2.48% (inactive), respectively. Also, the Potency entry in experiment [3], in experiment [6], in experiment [7] and in [8] was “inactive” throughout. Moreover, the activity, negative = inhibition in [4] was -17.5% (inactive). Also, the max response in [10] (setting [13]) came out at 13.4%; in [10] (setting [14]) it was 21.1%. In experiment [11], the outcome was inactive.
For `O=C(c1ccco1)N1CCC2(CC1)CN(c1ccccn1)C2`, the Potency was > 11.4 µM (inactive) in experiment [1], > 46 µM (inactive) in [5] and 10 µM (active) in [9]. Also, the activity change, negative = inhibition in [2] was 2.14% (inactive); in experiment [10], 5.94% (inactive). Also, the Potency result in experiment [3], in experiment [6], in experiment [7] and in experiment [8] was “inactive” in each case. Further, the activity, negative = inhibition in experiment [4] was -14.8% (inactive). Also, the max response is 3% in experiment [10] (setting [13]) and 11.7% in experiment [10] (setting [14]). Besides, the outcome in [11] was inactive.
In the case of `N#Cc1cccc(NC(=O)N2CCC3(CC2)CCN(C(=O)c2cccc(F)c2)CC3)c1`, the values for the Potency in [1], in experiment [5] and in experiment [9] were > 11.4 µM (inactive), > 46 µM (inactive) and 7.94 µM (active), respectively. Besides, the activity change, negative = inhibition was -11.8% (inactive) in experiment [2] and 5.01% (inactive) in experiment [10]. For the same compound, the Potency entry in experiment [3], in experiment [6], in experiment [7] and in experiment [8] was “inactive” each time. In [4], the activity, negative = inhibition is -7.8% (inactive). The max response in [10] (setting [13]) worked out at 6.66%; in [10] (setting [14]), 13.2%. Besides, the outcome in experiment [11] was inactive.
As to `Cn1cccc1C(=O)N1CCC2(CCCN(Cc3ccc(C#N)cc3)C2)CC1`, the values for the Potency in [1], in experiment [3] and in [5] were > 11.4 µM (inactive), 12.6 µM (active) and > 46 µM (inactive), respectively. Besides, the activity change, negative = inhibition in experiment [2] was 10.6% (inactive); in experiment [10] it was 1.29% (inactive). Further, the activity, negative = inhibition in experiment [4] is -1.12% (inactive). For the same compound, the Potency entry in experiment [6], in [7] and in [9] was “inactive” each time. In addition, the max response was 17.2% in [10] (setting [13]) and 18.2% in [10] (setting [14]). Also, the result in experiment [11] was inactive.
With `O=S(=O)(c1ccccc1)N1CCC2(CC1)CN(c1ccccn1)C2`, the Potency in experiment [1] was > 11.4 µM (inactive); in experiment [5], > 46 µM (inactive). In addition, the activity change, negative = inhibition in [2] is 16% (inactive); in [10], -4.43% (inactive). Besides, the Potency entry in experiment [3], in experiment [6], in [7] and in experiment [9] was “inactive” throughout. The activity, negative = inhibition in experiment [4] was -15% (inactive). Moreover, the max response is -4.86% in [10] (setting [13]) and -8.67% in [10] (setting [14]). Further, the outcome in [11] was inactive.
For the compound `Cc1noc(C)c1C(=O)N1CCC2(CC1)CCN(c1ccncc1)CC2`, the Potency was > 11.4 µM (inactive) in experiment [1] and > 46 µM (inactive) in experiment [5]. Further, the activity change, negative = inhibition was 10.3% (inactive) in [2] and 1.45% (inactive) in experiment [10]. Also, the Potency entry in experiment [3], in experiment [6], in experiment [7] and in experiment [9] was “inactive” throughout. Besides, the activity, negative = inhibition in experiment [4] is 8.12% (inactive). Further, the values for the max response in experiment [10] (setting [13]) and in [10] (setting [14]) were 9.32% and 12.2%, respectively. Also, the outcome in [11] was inactive.
As to `N#Cc1ccc(CN2CC[C@@]3(CCCN(C(=O)c4cc(C(F)(F)F)cc(C(F)(F)F)c4)C3)C2)cc1`, the Potency in experiment [1] is > 11.4 µM (inactive); in experiment [3], 25.1 µM (active); in [5] it was > 46 µM (inactive); in experiment [8] it was 5.01 µM (active). The results for the activity change, negative = inhibition in experiment [2] and in experiment [10] were 17.7% (inactive) and 2.06% (inactive), respectively. The activity, negative = inhibition in experiment [4] was -2.46% (inactive). The Potency result in experiment [6], in experiment [7] and in [9] was “inactive” throughout. Besides, the activation in [12] was 13.6% (inactive). In addition, the max response is -0.217% in experiment [10] (setting [13]) and 4.67% in [10] (setting [14]). The outcome in experiment [11] was inactive.
